According to PubChem BioAssay AID1159580 (chemical genetic matrix, 2015):
Where “and” joins values, the source holds several entries; their conditions need not be identical. Equal values may be shown once. Screen size: about 5,500 compounds; about 2,000 (36%) were called active. About 18% were inconclusive and are not listed. No stated cut-off is given here; in the data, active means normalized growth mostly below about 0.91 (no sharp cut-off); inconclusive means no clear call, values can overlap the other calls; inactive means mostly above about 0.92. This is one part of the list.

Experiment: chemical genetic growth profiling, strain panel (AID 1159580);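 further: tested at 20 µM; growth read once vehicle control cultures reached saturation at 30 °C; 1 = growth at the plate median or of vehicle wells; lower values mean less growth of the strain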
Details: S. cerevisiae deletion strains, growth OD

Measured: normalized growth

CC(C)[N+](C)(CCC(C(N)=O)(c1ccccc1)c1ccccc1)C(C)C
inactive: locus YAL013W, strain DEP1, hits give low values 1.01 | locus YAL021C, strain ccr4, hits give low values 0.997 | locus YAL026C, strain drs2, hits give low values 0.999 | locus YAL030W, strain snc1, hits give low values 0.993 | locus YBL061C, strain skt5, hits give low values 0.992 | locus YBR009C, strain hhf1, hits give low values 0.994 | locus YBR021W, strain FUR4, hits give low values 1 | locus YBR023C, strain chs3, hits give low values 0.979 | locus YBR171W, strain sec66, hits give low values 0.987 | locus YBR229C, strain ROT2, hits give low values 1.01 | locus YBR231C, strain swc5, hits give low values 0.991 | locus YBR279W, strain paf1, hits give low values 0.97 | locus YCL011C, strain gbp2, hits give low values 0.966 | locus YCL016C, strain dcc1, hits give low values 0.953 | locus YCL029C, strain bik1, hits give low values 1 | locus YCL061C, strain MRC1, hits give low values 0.97 | locus YCL069W, strain vba3, hits give low values 0.993 | locus YCR088W, strain abp1, hits give low values 0.986 | locus YDL005C, strain med2, hits give low values 0.996 | locus YDL035C, strain GPR1, hits give low values 1.01 | locus YDL040C, strain nat1, hits give low values 0.996 | locus YDL074C, strain BRE1, hits give low values 1.01 | locus YDL101C, strain DUN1, hits give low values 1.01 | locus YDL185W, strain tfp1, hits give low values 0.996 | locus YDL192W, strain arf1, hits give low values 1 | locus YDR001C, strain nth1, hits give low values 0.987 | locus YDR069C, strain doa4, hits give low values 1 | locus YDR101C, strain arx1, hits give low values 0.999 | locus YDR137W, strain rgp1, hits give low values 0.987 | locus YDR150W, strain NUM1, hits give low values 1.01 | locus YDR159W, strain sac3, hits give low values 0.997 | locus YDR162C, strain NBP2, hits give low values 1 | locus YDR195W, strain ref2 1.02 | locus YDR297W, strain sur2, hits give low values 0.991 | locus YDR318W, strain mcm21, hits give low values 0.999 | locus YDR334W, strain swr1, hits give low values 0.981 | locus YDR335W, strain msn5, hits give low values 0.99 | locus YDR388W, hits give low values 1 | locus YDR392W, strain spt3, hits give low values 0.9 | locus YDR502C, strain sam2, hits give low values 0.986 | locus YEL003W, strain gim4, hits give low values 1.01 | locus YEL037C, strain rad23, hits give low values 0.987 | locus YEL061C, strain CIN8 (second series), hits give low values 0.988 | locus YEL061C, strain CIN8, hits give low values 0.999 | locus YER015W, strain faa2, hits give low values 0.995 | locus YER016W, strain bim1, hits give low values 0.998 | locus YER110C, hits give low values 1 | locus YER111C, strain swi4, hits give low values 0.981 | locus YER155C, strain BEM2 (second series), hits give low values 1 | locus YER155C, strain BEM2, hits give low values 1.02 | locus YER167W, strain BCK2, hits give low values 0.999 | locus YFR010W, strain ubp6, hits give low values 0.986 | locus YGL078C, strain dbp3, hits give low values 0.996 | locus YGL086W, strain mad1, hits give low values 1 | locus YGL167C, strain pmr1, hits give low values 0.989 | locus YGL173C, strain kem1, hits give low values 0.998 | locus YGL227W, strain vid30, hits give low values 0.98 | locus YGL240W, strain doc1, hits give low values 1 | locus YGL248W, strain PDE1, hits give low values 1 | locus YGL253W, strain hxk2, hits give low values 0.983 | locus YGR135W, strain pre9, hits give low values 0.978 | locus YGR252W, strain gcn5, hits give low values 0.896 | locus YHR013C, strain ard1, hits give low values 0.961 | locus YHR027C, strain rpn1, hits give low values 0.997 | locus YHR030C, strain SLT2, hits give low values 0.998 and 1 | locus YHR079C, strain IRE1 (second series), hits give low values 0.998 | locus YHR079C, strain IRE1, hits give low values 0.994 | locus YHR094C, strain hxt1, hits give low values 0.995 | locus YHR129C, strain ARP1, hits give low values 1.01 | locus YHR142W, strain chs7, hits give low values 0.939 | locus YHR200W, strain rpn10, hits give low values 1 | locus YIL066C, strain RNR3, hits give low values 1.01 | locus YIL073C, strain SPO22, hits give low values 0.988 | locus YIL125W, strain kgd1, hits give low values 0.993 | locus YIR030C, strain dcg1, hits give low values 1.02 | locus YJL092W, strain hpr5, hits give low values 0.986 | locus YJL095W, strain BCK1 (second series), hits give low values 0.988 | locus YJL095W, strain BCK1, hits give low values 1.01 | locus YJL115W, strain asf1, hits give low values 0.993 | locus YJL129C, strain trk1, hits give low values 0.991 | locus YJL134W, strain LCB3, hits give low values 1.02 | locus YJL154C, strain vps35, hits give low values 1 | locus YJL164C, strain tpk1, hits give low values 0.987 | locus YJL166W, strain qcr8, hits give low values 0.972 | locus YJL168C, strain set2, hits give low values 0.99 | locus YJL187C, strain SWE1 (second series), hits give low values 1.01 | locus YJL187C, strain SWE1, hits give low values 1 | locus YJR043C, strain POL32, hits give low values 1.01 | locus YJR066W, strain TOR1, hits give low values 0.943 | locus YKL009W, strain mrt4, hits give low values 1 | locus YKL068W, hits give low values 0.998 | locus YKL085W, strain MDH1 (second series), hits give low values 0.995 | locus YKL085W, strain MDH1, hits give low values 0.995 | locus YKL160W, strain elf1, hits give low values 0.961 | locus YKL190W, strain CNB1, hits give low values 0.98 | locus YKR001C, strain vps1, hits give low values 0.997 | locus YKR026C, strain gcn3, hits give low values 0.998 | locus YKR091W, strain srl3, hits give low values 0.992 | locus YLL001W, strain dnm1, hits give low values 0.96 | locus YLL026W, hits give low values 0.99 | locus YLL041C, strain sdh2, hits give low values 0.995 | locus YLR027C, strain aat2, hits give low values 0.994 | locus YLR039C, strain RIC1, hits give low values 1.07 | locus YLR058C, strain SHM2, hits give low values 1.01 | locus YLR102C, strain apc9, hits give low values 0.999 | locus YLR113W, strain HOG1, hits give low values 1.04 | locus YLR221C, strain rsa3, hits give low values 0.972 | locus YLR258W, strain gsy2, hits give low values 0.98 | locus YLR262C, strain YPT6 (second series), hits give low values 1 | locus YLR262C, strain YPT6, hits give low values 1.03 | locus YLR268W, strain sec22, hits give low values 0.987 | locus YLR320W, strain mms22, hits give low values 0.971 | locus YLR330W, strain CHS5, hits give low values 1.01 | locus YLR342W, strain FKS1 (second series), hits give low values 1.02 | locus YLR342W, strain FKS1, hits give low values 0.994 | locus YLR357W, strain rsc2, hits give low values 0.971 | locus YLR370C, strain arc18, hits give low values 0.975 | locus YLR371W, strain rom2, hits give low values 0.981 | locus YLR384C, strain iki3, hits give low values 0.991 | locus YLR418C, strain cdc73, hits give low values 0.923 | locus YML016C, strain PPZ1, hits give low values 1.01 | locus YML032C, strain rad52, hits give low values 0.993 | locus YML120C, strain ndi1, hits give low values 0.946 | locus YML124C, strain tub3, hits give low values 0.993 | locus YMR058W, strain fet3, hits give low values 0.998 | locus YMR078C, strain ctf18, hits give low values 1 | locus YMR125W, strain sto1, hits give low values 0.978 | locus YMR129W, hits give low values 0.996 | locus YMR205C, strain PFK2, hits give low values 0.974 | locus YMR223W, strain ubp8, hits give low values 0.987 | locus YMR231W, strain pep5, hits give low values 1 | locus YMR307W, strain GAS1, hits give low values 0.9 | locus YNL067W, strain RPL9B, hits give low values 0.997 | locus YNL071W, strain lat1, hits give low values 0.983 | locus YNL128W, strain TEP1, hits give low values 1.01 | locus YNL153C, strain GIM3, hits give low values 1.01 | locus YNL183C, strain NPR1, hits give low values 0.964 | locus YNL209W, strain ssb2, hits give low values 0.986 | locus YNL233W, strain BNI4, hits give low values 1.01 | locus YNL248C, strain rpa49, hits give low values 0.992 | locus YNL250W, strain rad50, hits give low values 0.987 | locus YNL271C, strain bni1, hits give low values 1 | locus YNL298W, strain CLA4, hits give low values 1 | locus YNL307C, strain MCK1, hits give low values 0.988 | locus YNL322C, strain KRE1 (second series), hits give low values 0.966 | locus YNR049C, strain mso1, hits give low values 0.995 | locus YNR052C, strain pop2, hits give low values 0.995 | locus YOL012C, strain htz1 0.833 | locus YOL147C, strain pex11, hits give low values 1 | locus YOR001W, strain rrp6, hits give low values 1.03 | locus YOR061W, strain CKA2, hits give low values 1.01 | locus YOR069W, strain VPS5, hits give low values 1.01 | locus YOR070C, strain gyp1, hits give low values 1 | locus YOR080W, strain dia2, hits give low values 1 | locus YOR083W, strain WHI5, hits give low values 0.963 | locus YOR106W, strain vam3, hits give low values 0.976 | locus YOR136W, strain idh2, hits give low values 0.985 | locus YOR144C, strain elg1, hits give low values 1 | locus YOR184W, strain ser1, hits give low values 0.979 | locus YOR231W, strain MKK1, hits give low values 0.972 | locus YOR265W, strain rbl2, hits give low values 0.994 | locus YOR270C, strain vph1, hits give low values 0.984 | locus YOR290C, strain snf2, hits give low values 0.923 | locus YOR316C, strain cot1, hits give low values 1.01 | locus YPL051W, strain arl3, hits give low values 0.998 | locus YPL055C, strain LGE1, hits give low values 0.991 | locus YPL078C, strain atp4, hits give low values 0.974 | locus YPL106C, strain sse1, hits give low values 0.961 | locus YPL240C, strain hsp82, hits give low values 1 | locus YPL256C, strain CLN2, hits give low values 1 | locus YPR119W, strain clb2, hits give low values 0.991 | locus YPR141C, strain kar3, hits give low values 0.993 | locus YPR163C, strain tif3, hits give low values 0.998 | locus YPR167C, strain met16, hits give low values 0.979 | strain wtn01, hits give low values 0.98
